The results in this text go back to PubChem BioAssay (Tox21).

Unmarked numbers belong to inactive results. Results filed as inconclusive are left out. Active and inactive are the calls of the source. Unless noted, calls follow the shape of the full dose curve.

A short description of assay [1]: Nuclear factor erythroid 2-related factor 2/antioxidant responsive element (Nrf2/ARE) small molecule agonists: qHTS cell viability counter screen in human keratinocytes (AID 1919968; active = well fitted curve in the direction sought with a large enough effect in the repeat runs; an effect the other way counts as inactive or inconclusive; also: nearly all actives have a fitted effect of over 55% in size). In short, it runs like this:
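KeratinoSens cells (HaCaT keratinocytes stably carrying an ARE-luciferase reporter) were seeded at 1,500 cells/well and rested 5 h at 37 C/5% CO2. They were then exposed to compounds in DMSO for 23 h. Viability was read by CellTiter-Fluor fluorescence after 1 h.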
(In general: Quantitative high-throughput screening tests each substance at several concentrations.)

Assay [2] in a line: Nuclear factor erythroid 2-related factor 2/antioxidant responsive element (Nrf2/ARE) small molecule agonists: luciferase reporter gene qHTS assay in human keratinocytes (AID 1919969). Also: nearly all actives have a fitted effect of over 35% in size. Background: In a reporter assay the amount or activity of a reporter protein is the signal.
The target in assay [3] is Gonadotropin-releasing hormone receptor (Homo sapiens) (UniProt P30968). Nature of the assay: Human gonadotropin-releasing hormone receptor (GnRHR) small molecule agonists, calcium flux assay in GnRHR-HEK293 cells (AID 1920063). Also: nearly all actives have a fitted effect of over 35% in size. The method in brief: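 HEK293 cells stably expressing human GnRHR were plated 18 h at 37 °C, loaded with calcium dye 1 h at 37 °C, then given compound in agonist mode; fluorescence (Ex/Em 480/540) read kinetically for 3 min at 1 s intervals.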
(Calcium flux is commonly read through the fluorescence of an indicator in the cells.)

Assay [4] has as its target KiSS-1 receptor (Homo sapiens) (UniProt Q969F8). Nature of the assay: Human kisspeptin (KISS1R) small molecule agonists, calcium flux assay in KISS1R-HEK293 cells (AID 1920064; active = well fitted curve in the direction sought with a large enough effect in the repeat runs; an effect the other way counts as inactive or inconclusive). In short, it runs like this: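 HEK293 cells stably expressing human KISS1R were plated 18 h at 37 °C, loaded with calcium dye for 1 h at 37 °C, then given compound by pin tool. Fluorescence (Ex/Em 480/540) was read kinetically for 3 min.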

Assay [5] can be described thus: G protein-coupled receptor (GPCR) small molecule agonists, calcium flux assay: HEK293 wild type cell line counter screen (AID 1920065). The method in brief: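 Cells were plated and cultured 18 h at 37 C/5% CO2, then loaded with calcium dye for 1 h at 37 C. Compounds in DMSO were pin-transferred in agonist mode, and fluorescence (Ex/Em 480/540) was read kinetically for 3 min at 1 s intervals.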

The nature of assay [6]: p53 small molecule agonists, cell-based qHTS assay with human liver microsomes (AID 1963577).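 Also: p53 response element beta-lactamase reporter cells with liver microsomes plus NADPH.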 In short, it runs like this: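 Metabolically competent format: test substances, human liver microsomes and NADPH (both 0.5 mg/mL final) incubated with p53RE-bla cells 16 h at 37 C. Beta-lactamase reporter signal then quantified by fluorescence.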
Assay [7] is described as follows: p53 small molecule agonists, cell-based qHTS assay with rat liver microsomes (AID 1963578). The method in brief: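 Each plate received p53RE-bla cells, then compound, then rat liver microsomes and NADPH (both 0.5 mg/mL final). Plates were held 16 h at 37 C, and beta-lactamase activity was detected with LiveBLAzer over 2 h.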
The nature of assay [8]: p53 small molecule agonists, cell-based qHTS assay with human liver microsomes: qHTS cell viability counter screen (AID 1963579). Also: nearly all actives have a fitted effect of over 45% in size. In short, it runs like this:
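Tox21 library compounds, delivered from DMSO stocks, were tested on p53RE-bla cells together with 0.5 mg/mL human liver microsomes and 0.5 mg/mL NADPH (final) over 16 h at 37 C; CellTiter-Glo luminescence served as the cytotoxicity measure.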

The nature of assay [9]: p53 small molecule agonists, cell-based qHTS assay with rat liver microsomes: qHTS cell viability counter screen (AID 1963580). Also: nearly all actives have a fitted effect of over 45% in size. The method in brief: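 Intracellular ATP, by CellTiter-Glo luminescence, defines viability. HCT-116 p53RE-bla cells, 4,000 per well, were compound-treated in the presence of rat liver microsomes and NADPH for 16 h at 37 C.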
Assay [10] is described as follows: p53 small molecule agonists, cell-based qHTS assay: qHTS cell viability counter screen (AID 1963581). Also: nearly all actives have a fitted effect of over 45% in size. In short, it runs like this:
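p53RE-bla HCT-116 cells were exposed to compounds for 16 h at 37 C; after the beta-lactamase FRET read in the same wells, CellTiter-Glo was added and luminescence (intracellular ATP) read after 30 min at room temperature.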

A short description of assay [11]: p53 small molecule agonists, cell-based qHTS assay (AID 1963582; active = well fitted activation curve with a large enough effect in the signal ratio in the repeat runs, not every such curve was filed as active; the % refers to the signal ratio). The method in brief: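 p53RE-bla beta-lactamase reporter cells rested 5 h at 37 C/5% CO2, then received compounds in DMSO by pin transfer and were incubated 16 h at 37 C. LiveBLAzer B/G FRET substrate was loaded for 2 h at room temperature before fluorescence reading.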
Assay [12] addresses 5-hydroxytryptamine receptor 2A (Homo sapiens) (UniProt P28223). Nature of the assay: 5-hydroxytryptamine receptor 2A (HTR2A) small molecule antagonists, cell-based qHTS assay (AID 1963586). Also: nearly all actives have a fitted effect of over 45% in size. The method in brief: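 Antagonist-mode intracellular calcium assay: DOI (4 nM) added after 5 min compound pre-incubation at room temperature to dye-loaded HTR2A-CHO cells. Fluorescence followed for 3 min, sampled every second.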

The target is the same in assay [13]. The assay can be described thus: 5-hydroxytryptamine receptor 2A (HTR2A) small molecule agonists, cell-based qHTS assay (AID 1963587). Also: nearly all actives have a fitted effect of over 30% in size. In short, it runs like this:
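Kinetic calcium-flux fluorescence (2 min, 1 sec intervals) after compound addition in agonist mode. HTR2A-CHO cells were cultured 18 h, then dye-loaded 1 h at 37 C.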

Assay [14] addresses Muscarinic acetylcholine receptor M1 (Homo sapiens) (UniProt P11229). The assay can be described thus: Cholinergic receptor muscarinic 1 (CHRM1) small molecule antagonists, cell-based qHTS assay (AID 1963588). Also: nearly all actives have a fitted effect of over 40% in size. Also: potency is read from the fitted curve at half-maximal effect. In short, it runs like this:
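CHRM1-CHO calcium-flux assay, antagonist mode. Cells were seeded 18 h, dye-loaded 1 h at 37 C and given compound for 5 min at RT, then acetylcholine was added at 50nM. FDSS fluorescence was read 3 min; 15 concentrations, three runs.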

The target is the same in assay [15]. Nature of the assay: Cholinergic receptor muscarinic 1 (CHRM1) small molecule agonists, cell-based qHTS assay (AID 1963589). Also: nearly all actives have a fitted effect of over 35% in size. The method in brief: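 CHO cells stably expressing human CHRM1, seeded 18 h at 37 C/5% CO2, dye-loaded 1 h at 37 C, then given compound in agonist mode; intracellular calcium fluorescence read kinetically at 1 s intervals. Fifteen concentrations, three independent runs.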

Assay [16] in a line: cAMP Responsive Elements (CRE) small molecule agonists, cell-based qHTS assay (AID 1963590). The method in brief:
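CRE-bla HEK 293T cells in DMEM with 10% dialyzed FBS, NEAA, pyruvate and 25 mM HEPES were plated 18 h at 37 C/5% CO2, then exposed to compounds in DMSO for 3 h before LiveBLAzer B/G FRET substrate addition.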

Assay [17] addresses Beta-2 adrenergic receptor (Homo sapiens) (UniProt P07550). Nature of the assay: Adrenergic beta2 receptor (ADRB2) small molecule antagonists, cell-based qHTS assay (AID 1963592). Also: series mostly up to about 92 µM; nearly all actives have a fitted effect of over 50% in size. In short, it runs like this:
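Cells (CHO, stable ADRB2 overexpression) incubated 18-20hr at 37C; compounds added from DMSO; agonist mix (1nM isoproterenol, 100uM IBMX, 25uM Ro-20-1724) added; 0.5hr RT; d2-cAMP and anti-cAMP-cryptate added; 1hr RT; 665/615 nm read.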

Assay [18] deals with D(2) dopamine receptor (Homo sapiens) (UniProt P14416). The assay can be described thus: Dopamine D2 receptor (DRD2) small molecule agonists, cell-based qHTS assay (AID 1963594). Also: nearly all actives have a fitted effect of over 35% in size. In short, it runs like this:
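cAMP accumulation in DRD2-HEK293 cells measured by HTRF after 1 h detection; compounds added 10 min before NKH477 (200nM […]) forskolin-analogue stimulation, 30 min at room temperature, with Ro20-1724 present at 0.1 mM final.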

The target is the same in assay [19]. The assay can be described thus: Dopamine D2 receptor (DRD2) small molecule antagonists, cell-based qHTS assay (AID 1963595; active = well fitted inhibition curve with a large enough effect in the signal ratio in the repeat runs, with a control signal flat; the % refers to the signal ratio). In short, it runs like this: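 DRD2-HEK293; 0.1 mM Ro20-1724; cpd 10 min RT; NKH477 200 nM + quinpirole 12 nM, 30 min RT; HTRF cAMP (cAMP-d2/anti-cAMP cryptate), 665/620 nm ratio after 1 h.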
Assay [20] is described as follows: cAMP Responsive Elements (CRE) small molecule antagonists, cell-based qHTS assay (AID 1963591; active = well fitted inhibition curve with a large enough effect in the signal ratio in the repeat runs, not every such curve was filed as active; the % refers to the signal ratio). The method in brief:
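CRE-bla HEK293T cells were plated 18 h at 37 °C/5% CO2, pinned with compound in DMSO, then stimulated with NKH477 at 0.25 uM final for 3 h. LiveBLAzer B/G FRET substrate was added and plates incubated 2 h at room temperature.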
% is scaled to controls: 0 for no effect and ±100 for the full control effect.

KiSS-1 receptor (Homo sapiens), sequence (Q969F8 whole entry, looked up): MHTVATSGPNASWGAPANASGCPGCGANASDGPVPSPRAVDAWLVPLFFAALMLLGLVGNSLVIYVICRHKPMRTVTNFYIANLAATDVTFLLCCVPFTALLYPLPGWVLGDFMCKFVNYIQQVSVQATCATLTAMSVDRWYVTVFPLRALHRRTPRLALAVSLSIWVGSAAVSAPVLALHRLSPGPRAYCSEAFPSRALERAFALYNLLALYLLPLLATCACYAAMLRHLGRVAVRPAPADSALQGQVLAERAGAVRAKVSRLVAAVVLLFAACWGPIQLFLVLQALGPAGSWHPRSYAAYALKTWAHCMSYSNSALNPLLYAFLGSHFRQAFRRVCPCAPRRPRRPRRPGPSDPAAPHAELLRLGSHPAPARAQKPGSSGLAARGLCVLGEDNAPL
5-hydroxytryptamine receptor 2A (Homo sapiens), sequence (P28223 whole entry, looked up): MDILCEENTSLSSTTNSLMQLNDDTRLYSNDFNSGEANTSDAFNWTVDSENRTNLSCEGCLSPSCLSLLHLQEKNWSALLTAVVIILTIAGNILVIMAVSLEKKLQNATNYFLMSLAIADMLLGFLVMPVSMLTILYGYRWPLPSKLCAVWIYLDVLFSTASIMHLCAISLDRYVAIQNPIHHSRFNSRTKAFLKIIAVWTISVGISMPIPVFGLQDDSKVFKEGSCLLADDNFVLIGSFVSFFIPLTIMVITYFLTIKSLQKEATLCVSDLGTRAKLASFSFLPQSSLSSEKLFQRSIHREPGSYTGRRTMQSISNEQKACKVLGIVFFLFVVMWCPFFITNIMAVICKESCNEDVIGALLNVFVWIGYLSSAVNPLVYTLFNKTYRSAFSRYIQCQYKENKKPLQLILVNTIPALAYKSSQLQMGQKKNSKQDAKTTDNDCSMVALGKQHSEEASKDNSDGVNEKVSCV
Gonadotropin-releasing hormone receptor (Homo sapiens), sequence (P30968 whole entry, looked up): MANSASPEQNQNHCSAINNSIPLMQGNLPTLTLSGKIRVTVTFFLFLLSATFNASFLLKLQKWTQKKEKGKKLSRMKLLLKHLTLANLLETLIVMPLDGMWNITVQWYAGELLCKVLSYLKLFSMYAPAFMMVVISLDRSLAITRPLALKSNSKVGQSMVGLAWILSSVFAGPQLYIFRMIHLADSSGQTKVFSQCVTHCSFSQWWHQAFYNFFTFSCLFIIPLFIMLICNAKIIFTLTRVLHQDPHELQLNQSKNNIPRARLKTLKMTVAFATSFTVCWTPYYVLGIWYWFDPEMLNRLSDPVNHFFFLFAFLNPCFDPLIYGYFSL
D(2) dopamine receptor (Homo sapiens), sequence (P14416 whole entry, looked up): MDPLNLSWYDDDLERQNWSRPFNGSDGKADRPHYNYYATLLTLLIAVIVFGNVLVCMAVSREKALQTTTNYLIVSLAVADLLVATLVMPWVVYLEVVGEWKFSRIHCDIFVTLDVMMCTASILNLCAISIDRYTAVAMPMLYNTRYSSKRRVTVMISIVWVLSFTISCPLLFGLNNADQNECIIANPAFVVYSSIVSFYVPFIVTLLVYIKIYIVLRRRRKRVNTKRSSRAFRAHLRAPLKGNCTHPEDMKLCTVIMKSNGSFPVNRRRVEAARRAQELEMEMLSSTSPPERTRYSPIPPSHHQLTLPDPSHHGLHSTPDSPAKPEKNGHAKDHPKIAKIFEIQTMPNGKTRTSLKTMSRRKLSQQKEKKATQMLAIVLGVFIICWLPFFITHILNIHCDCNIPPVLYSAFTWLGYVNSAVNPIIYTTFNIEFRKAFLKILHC
Muscarinic acetylcholine receptor M1 (Homo sapiens), sequence (P11229 whole entry, looked up): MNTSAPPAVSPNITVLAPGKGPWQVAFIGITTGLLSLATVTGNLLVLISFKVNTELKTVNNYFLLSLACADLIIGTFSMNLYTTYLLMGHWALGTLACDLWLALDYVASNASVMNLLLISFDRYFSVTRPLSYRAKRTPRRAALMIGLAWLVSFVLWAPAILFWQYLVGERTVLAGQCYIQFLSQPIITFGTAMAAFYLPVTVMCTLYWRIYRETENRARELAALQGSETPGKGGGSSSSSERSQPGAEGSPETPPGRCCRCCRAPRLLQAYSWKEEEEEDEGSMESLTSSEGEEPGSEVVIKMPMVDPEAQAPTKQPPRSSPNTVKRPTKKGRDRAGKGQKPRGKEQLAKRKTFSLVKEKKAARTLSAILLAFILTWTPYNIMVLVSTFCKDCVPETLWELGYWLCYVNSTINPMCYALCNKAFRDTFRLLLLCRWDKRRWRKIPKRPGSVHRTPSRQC
Beta-2 adrenergic receptor (Homo sapiens), sequence (P07550 whole entry, looked up): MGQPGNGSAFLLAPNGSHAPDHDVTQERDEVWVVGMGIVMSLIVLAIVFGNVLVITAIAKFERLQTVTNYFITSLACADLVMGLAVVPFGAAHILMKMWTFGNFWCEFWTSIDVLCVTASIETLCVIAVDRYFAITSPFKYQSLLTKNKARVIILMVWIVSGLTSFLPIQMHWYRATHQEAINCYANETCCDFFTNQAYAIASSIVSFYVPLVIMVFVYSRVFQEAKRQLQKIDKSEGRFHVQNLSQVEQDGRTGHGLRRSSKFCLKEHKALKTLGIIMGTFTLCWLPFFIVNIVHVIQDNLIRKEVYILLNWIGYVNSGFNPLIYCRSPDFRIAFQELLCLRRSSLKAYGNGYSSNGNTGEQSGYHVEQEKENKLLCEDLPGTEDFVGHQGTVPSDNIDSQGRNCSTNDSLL

With `CCCCNS(=O)(=O)c1ccc(C)cc1`, the Potency result in [1], in assay [2], in assay [3], in assay [6], in assay [7] and in assay [8] was “inactive” in each case. Moreover, the Potency result in assay [9], in assay [10], in assay [11], in assay [12], in assay [13] and in assay [14] was “inactive” throughout. The Potency entry in assay [15], in assay [16], in [17], in [18] and in assay [19] was “inactive” throughout. Also, the result in assay [4] and in [5] was inactive.
Consider `O=C1CCCc2c(O)cccc21`, for which the Potency entry in assay [1], in assay [2], in [3], in assay [6], in [7] and in assay [8] was “inactive” in each case. The Potency entry in assay [9], in assay [10], in [11], in assay [12], in assay [13] and in assay [15] was “inactive” in each case. The Potency entry in assay [16], in [20] and in assay [19] was “inactive” each time. Besides, the outcome in [4] and in assay [5] was inactive. Also, the Potency in assay [14] is 163 nM (active).
Turning to `CN1CCN(c2c(F)cc3c(=O)c(C(=O)O)cn4c3c2OCN4C)CC1`, the activity change, negative = cytotoxicity in [1] is 9.2% [at 19 µM]; in assay [8] it was -4.82% [at 13.5 µM]; in assay [9], -2.46% [at 13.5 µM]; in assay [10] it was 0.627% [at 13.5 µM]. Moreover, the activity, positive = activation in assay [2] was -3.8% [at 19 µM]. The activity change in assay [3] was 0.0141% [at 11.8 µM, active compounds read high]. Moreover, the activation is -1.38% [at 15.8 µM] in [4]; -0.0119% [at 11.8 µM] in [5]; 0.808% [at 13.5 µM] in assay [6]; -0.432% [at 13.6 µM] in assay [7]; -0.645% [at 13.5 µM] in [11]; -1.68% [at 15.9 µM] in assay [13]. In addition, the activation in assay [15] is -0.139% [at 15.8 µM]; in assay [18] it was 11.6% [at 19 µM]. In addition, the activity, negative = inhibition was -5.02% [at 12.7 µM] in assay [12] and -0.388% [at 12.6 µM] in assay [14]. In addition, the activity change, negative = inhibition was -9.33% [at 18.9 µM] in assay [20], 2.14% [at 19 µM] in assay [17] and 2.83% [at 18.9 µM] in [19].
